Assay results: PubChem BioAssay (NCI)
About 83,000 compounds went through this panel and 20% of them were active in at least one assay; those are over-represented in the sample as a whole.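 Step 1: grow cells in 96-well plates. Step 2: add test compound at a single concentration. Step 3: incubate 48 h. Step 4: record percent growth.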 A number with no mark means an inactive call. Active and inactive are the calls of the source.

Tested on: OVCAR-3 ovarian
Test: NCI-60 one-dose screen, 48 h (100 = growth as untreated, 0 = no growth, -100 = all killed)
Settings: 10 µM unless noted
Procedure: Growth inhibition of the OVCAR-3 human tumor cell line is measured as a screen for anti-cancer activity. Cells are grown in 96 well plates and exposed to the test compound for 48 hours. Compounds are tested at a single concentration, which is 10^-5 M for most compounds. The reported endpoint is percent growth (GI% or GIPRCNT), where numbers from 0 - 100% represent growth inhibition, and numbers from -100% - 0 represent cell death. For example, a value of 40 represents 60% growth inhibition. A value of 0 means no net growth occurred over the course of the experiment. A value of -40 indicates 40% of cells at the beginning of the experiment died by the end of the experiment. A value of -100 means all cells are dead at the end of the experiment.
NCI-60 Human Tumor Cell Lines Screen was performed using the standard one-dose NCI protocol, which is described in more detail at https://dtp.cancer.gov/discovery_development/nci-60/default.htm.
Compounds with GIPRCNT values below 10 were considered active. Activity score was based on GIPRCNT using the following formula: […]
Score is 0 for GIPRCNT values of 100 or above, 50 for GIPRCNT values of 0, and 100 for GIPRCNT values of -100.

**Q.** Which growth does the source give for `CCCCC#Cc1c(I)n(C)c(=O)[nH]c1=O` here?
**A.** -90.7% (active)

**Q.** How did the growth turn out when `CC(=O)OC[C@]12CC[C@@H]([C@@H](C)c3nnc(-c4ccncc4)o3)[C@@H]1[C@H]1CC[C@@H]3[C@@]4(C)CC[C@H](OC(C)=O)C(C)(C)[C@@H]4CC[C@@]3(C)[C@]1(C)CC2` was run?
**A.** 80.9%

**Q.** How did the growth turn out when `C=C1C(=O)O[C@H]2[C@H]1CC/C(Cn1cc(CCC)nn1)=C\CC[C@@]1(C)O[C@@H]21` was run?
**A.** 1.06% (active)

**Q.** Which growth does the source give for `NC1(CO)COC(c2ccccc2)OC1` (stereo not given) here?
**A.** 126%

**Q.** For `COc1ccc(C(=O)Cn2c(C(=O)c3ccc(OC)cc3)nc3ccccc32)cc1`, which growth is on record?
**A.** -10.4% (active)

**Q.** For `C=CCC(CCCC)(C(=O)OCC)C(=O)OCC`, which growth is on record?
**A.** 118%

**Q.** `CN(C)CCCC1(c2ccc(F)cc2)OCc2cc(-c3cc4ccccc4s3)ccc21` (stereo not given) was tested. Which growth did it give?
**A.** -29.1% (active)

**Q.** `CN1CCN(CCOc2ccc(-c3cnc4c(-c5ccc(F)cc5)cnn4c3)cc2)CC1` was tested. Which growth did it give?
**A.** 28.4%

**Q.** How did the growth turn out when `CCN1CCN(c2cc(C)nc(N(CCNc3ccnc4cc(Cl)ccc34)Cc3ccc4c(c3)OCO4)n2)CC1` was run?
**A.** -55.8% (active)

**Q.** Which growth does the source give for `CN1C(=O)/C(=C/c2ccc(C(=O)Nc3ncc(Cc4cccc(Cl)c4)s3)cc2)SC1=S` here?
**A.** 69%

**Q.** Which growth does the source give for `COc1ccc(C2=NN(C(C)=O)C(c3cn(-c4ccccc4)nc3-c3ccc(Cl)cc3)C2)cc1` (stereo not given) here?
**A.** -42.6% (active)

**Q.** `Cc1ccc(S(=O)(=O)OCCCOS(=O)(=O)c2ccc(C)cc2)cc1` was tested. Which growth did it give?
**A.** 107%

**Q.** `Clc1c(Cl)[n+](Cc2ccc3ccccc3c2)cn1Cc1ccc2ccccc2c1` was tested. Which growth did it give?
**A.** -21.8% (active)

**Q.** How did the growth turn out when `CCOC(=O)c1c(C)c2c(n1Cc1ccccc1)CSCC2=O` was run?
**A.** -2.49% [100 µM] (active)

**Q.** `Cc1ncc(C(=O)Nc2ccc(CN3CCN(C)CC3)c(C(F)(F)F)c2)cc1C#Cc1cnc(N)c2ncccc12` was tested. Which growth did it give?
**A.** 55.4%

**Q.** Which growth does the source give for `Cn1cc(-c2ccc(-c3cn(C)c4ccc(Cl)cc34)[nH]2)c2cc(Cl)ccc21` here?
**A.** -84% (active)

**Q.** Which growth does the source give for `COc1cccc(Nc2ncnc3cc(NC(=O)CCl)ccc23)c1` here?
**A.** -82.9% (active)

**Q.** For `O=C(Cc1ccccc1)Nc1cccc(N=Cc2ccccc2O)c1`, which growth is on record?
**A.** 93.2%

**Q.** `O=C(CCCCCNC(=O)c1cc(=O)c(O)co1)Nc1ccccc1` was tested. Which growth did it give?
**A.** 109%

**Q.** How did the growth turn out when `CCc1n(Cc2ccc3ccccc3n2)cc[n+]1Cc1ccc2ccccc2n1` was run?
**A.** 14.2%

**Q.** Which growth does the source give for `Cc1c(CN)cc(-c2ccc(Cl)cc2)n1-c1ccccc1` here?
**A.** 106%

**Q.** For `CC1(C)CC[C@]23CC[C@]4(C)[C@H](CC[C@@H]5[C@@]6(C)C/C(=C/c7ccncc7)C(=O)C(C)(C)[C@@H]6CC[C@]54C)[C@H]2[C@H]1OC3`, which growth is on record?
**A.** 84.4%

**Q.** Which growth does the source give for `O=C(NC1CC(F)C1)c1cc2cccnc2n1-c1ccc(Cl)c(Cl)c1` (stereo not given) here?
**A.** 102%

**Q.** With `O=C(NNC(=O)c1nc2cc(F)ccc2n2cccc12)c1cnccn1` as the compound, how does the growth read?
**A.** 30%

**Q.** How did the growth turn out when `CCOC(=O)c1c(C)nc2c(c1N)CC(=O)N2Cc1ccc(OC)cc1` was run?
**A.** 16.4%

**Q.** How did the growth turn out when `CC1(C)C(N)=Nc2cc(OCCCN3Cc4ccccc4C3)c(OCC3CC3)cc21` was run?
**A.** 80.6%

**Q.** How did the growth turn out when `O=[N+]([O-])c1ccc(-c2cn3nc(-c4c[nH]c5ccccc45)sc3n2)cc1` was run?
**A.** 109%

**Q.** Which growth does the source give for `CN1CCN(Cc2ccc(NC(=O)c3cncc(C#Cc4cnc5ccc(Cl)nn45)c3)cc2C(F)(F)F)CC1` here?
**A.** -5.42% (active)

**Q.** With `C[C@@H]1O[C@@H](O[C@@H]2C[C@H](c3ccc4c(c3O)C(=O)C3=C(C4=O)[C@@]4(O)C(=O)C[C@](C)(O)C[C@@]4(O)C=C3)O[C@H](C)[C@H]2O)CC[C@@H]1O[C@H]1C[C@@H](O)[C@H](O)[C@@H](C)O1` as the compound, how does the growth read?
**A.** 98.1%

**Q.** `CCOC(=O)C1=C(C)/C(=C\c2[nH]c(C)c(C(=O)OCC)c2C)N=C1C` was tested. Which growth did it give?
**A.** 21.7%

**Q.** Which growth does the source give for `C=CCn1c(SCC(=O)Nc2ccc(/C(C)=N/O)cc2)nnc1-c1cc(-c2ccc(S(N)(=O)=O)cc2)nc2ccccc12` here?
**A.** 70.9%

**Q.** With `CN(Cc1cnc2nc(N)nc(N)c2n1)c1ccc(C(=O)NC(CCC(=O)O)C(=O)O)cc1Br` (stereo not given) as the compound, how does the growth read?
**A.** 53.8%

**Q.** `O=C(Cn1nnc2ccccc21)N/N=C/c1c[nH]c2ccccc12` was tested. Which growth did it give?
**A.** 22.4%

**Q.** With `COc1cc(C(=O)c2c(-c3ccccc3)oc3c(OC)cccc23)cc(OC)c1OC` as the compound, how does the growth read?
**A.** -13.2% (active)

**Q.** With `COc1cccc(/C=C/C(=O)c2cc3c(N)c(C(=O)Nc4cccc5ccccc45)sc3nc2C)c1` as the compound, how does the growth read?
**A.** -17% (active)

**Q.** With `Fc1ccc2[nH]cc(-c3nc(-c4c[nH]c5ccncc45)cs3)c2c1` as the compound, how does the growth read?
**A.** -74.3% (active)

**Q.** Which growth does the source give for `Nc1c(C(=O)Nc2cccc(Cl)c2)sc2nc3c(cc12)CCCC3` here?
**A.** 103%

**Q.** With `Fc1cc(Nc2ccc3c(OCCCN4CCOCC4)cccc3n2)ccc1Cl` as the compound, how does the growth read?
**A.** 65.1%

**Q.** `O=C(O)COc1ccc(Cl)c(Cl)c1` was tested. Which growth did it give?
**A.** 123%

**Q.** How did the growth turn out when `CCN1CCN(C(=O)[C@]23CC[C@@H](C)[C@H](C)[C@@H]2C2=CC[C@@H]4[C@@]5(C)C/C(=C/c6cccnc6)C(=O)C(C)(C)[C@@H]5CC[C@@]4(C)[C@]2(C)CC3)CC1` was run?
**A.** 25.9%
